Rows were chosen to be rich in hits. Some 3.2% of all compounds tested hit in one or more screens of this group.
Vaccinia Venus – qHTS for Stage-Specific Inhibitors of Vaccinia Orthopoxvirus: Venus Reporter Primary qHTS. Potency, µM (series often up to 36.5 µM), for inactives: top-dose activity change, negative = inhibition, actives largely listed as inhibitors. Vaccinia virus Venus reporter expression, fluorescence. actives 0.46% (n = 330,000). AID 720580, 2013; calls by dose curve; tested in A549 cells; note: nearly all actives have a fitted effect of over 30% in size
Vaccinia mCherry – qHTS for Stage-Specific Inhibitors of Vaccinia Orthopoxvirus: mCherry Reporter Primary qHTS | Potency, µM (titrated, usually from 36.5 µM), without a hit: at the top dose activity change, negative = inhibition, most hits filed as inhibitors | AID 720579, 2013 | Vaccinia virus mCherry reporter infection, fluorescence | actives 0.63% (n = 310,000); calls by dose curve; tested in A549 cells; note: nearly all actives have a fitted effect of over 35% in size
MARV entry inh – qHTS for inhibitors of binding or entry into cells for Marburg Virus; actives 1.8% (n = 300,000); Marburg virus pseudotyped entry inhibition, cell reporter; AID 540276, 2011; Potency, µM (doses to about 37.8 µM), for inactives: at the highest dose activity change, negative = inhibition, most hits filed as inhibitors; calls by dose curve; tested in HEK293 cells
FMDV antiviral – High Throughput Screening for Foot and Mouth Disease Virus Antivirals. FMDV antiviral cell-based qHTS. Potency, µM (highest dose often 57.9 µM), for inactives: top-dose activity change, negative = inhibition, most hits filed as inhibitors. actives 1.2% (n = 410,000); calls by dose curve; tested in HEK293T cells; note: read-out not given here; nearly all actives have a fitted effect of over 45% in size
LASV entry inh – qHTS for Inhibitors of binding or entry into cells for Lassa Virus; Lassa virus pseudotype entry inhibition, cell reporter; Potency, µM (titrated, usually from 37.9 µM), without a hit: at the highest dose activity change, negative = inhibition, usual class: inhibitors; actives 1.2% (n = 300,000); calls by dose curve; tested in HEK293 cells; note: nearly all actives have a fitted effect of over 50% in size
Numbers without * were called inactive; i = inactive; u = inconclusive; x = no result given; ! = not active in a repeat; [ ] = another dose, or the depositor's remark. % is set by controls: 0 for no effect and ±100 for the full control effect; potency is the fitted concentration of half-maximal effect.

SMILES | Vaccinia Venus | Vaccinia mCherry | MARV entry inh | FMDV antiviral | LASV entry inh
CC(C)CCNC(=O)CCCCn1c(=O)[nH]c2ccsc2c1=O | 3% | -3% | 1%[46.1 µM] | 19% | -11%[46.1 µM]
C=CC[n+]1ccnc2ccccc21 | 4% | 21% | x | x | x
O=C(c1cnn(-c2nccc(-c3ccccc3F)n2)c1C1CC1)N1CCCCC1c1cccnc1 (stereo not given) | -28% | u | x | -8% | x
CC1=NOC(=O)/C1=C/c1ccc(O)c(Br)c1 | -4% | i | 11%[46.1 µM] | 25µM* | 3%[46.1 µM]
O=C1NCCN2CCC[C@H]12 | x | x | 19% | x | x
CC1CC(C)CN(c2ncc3c(n2)CC(c2ccccc2Cl)CC3=O)C1 (stereo not given) | 8% | x | u | u | 10µM*
COC(=O)C1Cc2c([nH]c3ccccc23)C2CCC(=O)N12 (stereo not given) | -7% | i | x | -6% | x
COCC(=O)Nc1cc(C(=O)NCCc2ccccc2)ccc1Cl | -9% | -10% | u | -15% | 10µM*
CCCNC(=O)c1ccc2c(=O)c(O)c(-c3ccc(C)cc3)[nH]c2c1 | u | 13µM* | x | -23% | x
COc1ccc(C(=O)/C(=C\c2ccco2)N2C=CC=CC2=C(C#N)C#N)cc1 | u | u | u | 11µM* | u
OCc1ccc(N=Nc2ccccc2)cc1 | x | x | x | 59% | x
Cc1cccc(N2C(=O)NC(=O)/C(=C\C=C\c3ccco3)C2=O)c1 | x | x | x | 7.1µM* | x
CCOC(=O)[C@]12Cc3cc4c(cc3[C@H]1N(Cc1ccccc1)C(=O)c1ccccc12)OCO4 | u | 11µM*! | x | -29% | x
CCOc1ccc(NC(=O)c2ccc(-c3csc(C)n3)cc2)cc1 | -18% | -14% | 7% | -20% | 5%
CCN(C(C)=O)c1cnc(C=NNC(N)=S)c2ccccc12 | u | u | u | 2% | 8.9µM*
NC(Cc1ccc(Cl)cc1)c1csc(NC(=O)Nc2ccccc2)n1 (stereo not given) | u | u | x | -27% | x
CCCc1ccc(C(=O)NNc2ccccc2F)cc1 | x | x | x | 55% | x
CCOc1ccc(C(=O)Nc2ccc3nc(N(CC)CC)cc(C)c3c2)cc1 | -14% | 5% | 29%[46.1 µM] | 32µM* | 10%[46.1 µM]
C(=Nc1cccnc1)c1ccc2ccccc2n1 | -4% | 23% | x | x | x
Nc1nn2c(-c3ccccc3)cc(=O)[nH]c2c1N=Nc1ccc(O)cc1 | -8% | -20% | u | -5% | u
Cc1c(C(=O)Nc2cccc(C(F)(F)F)c2)oc2ccc(S(=O)(=O)N3CCOCC3)cc12 | x | x | -29% | u | -6%
CNC(=O)c1cc(-c2ccc(F)cc2)cc(-c2ccc(S(=O)(=O)N3CCCC3)cc2)c1N | x | x | x | x | 8.9µM*
O=C(CCc1ccccc1)NCC(=O)N/N=C/c1ccc2c(c1)OCO2 | -7% | i | u | 0% | 2%
CC1Cc2ccccc2C[N+]1(C)CC(=O)c1cccc([N+](=O)[O-])c1 (stereo not given) | -11% | 0% | x | x | x
CCOC(=O)c1c(C)[nH]c(C(=O)CSc2ccccc2)c1C | -29% | x | u | 21% | 18µM*
O=C(CCCSc1nnc(SCCCC(=O)c2ccc(F)cc2)s1)c1ccc(F)cc1 | 11µM* | u | u | x | u
CN(C)S(=O)(=O)c1ccc2c(c1)N(CC(=O)NCc1ccccc1)C(=O)C1CCCCN21 (stereo not given) | -15% | -4% | x | 21% | u
Cc1ccccc1NC(=O)CSc1nc2ccccc2c2nc(CCn3c(C)nc4ccccc43)nn12 | u | u | x | u | 1%[46.1 µM]
O=C(Nc1ccc2nc(SCC(=O)N3CCOCC3)sc2c1)c1cccc(Br)c1 | -26% | -24% | u | 25µM* | -18%[46.1 µM]
